Measurements taken from PubChem BioAssay.
Active and inactive are the calls of the source.

How the values were obtained:
[1] = test system: Human papillomavirus type 1a protein E7 (residues 44-93); experiment: small molecules binding HPV E7 44-93 – biochemical, small-molecule microarray, residues 44-93, 635 nm fluorescence, primary screen (AID 1108); settings: fluorescence 635 nm, higher = more signal;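 note: E7 fragment applied at 1 µg/mL in TBST for 1 h at 4 C; score combines spot fluorescence with its signal to noise ratio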
[2] = hepatitis C replication reporter changes, two-sided – Huh7 cells, luciferase reporter, HCV replication inhibitor project, primary screen (AID 1109); settings: Huh7 HCV replicon luciferase reporter, 48 h; higher = more signal;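 note: huh7 hepatoma cells harbouring a luciferase neomycin HCV replicon reporter; luciferase luminescence as measure of HCV replicon replication; test concentration not given here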
[3] = target: Left-right determination factor 2 (Homo sapiens) (UniProt O00292); experiment: small molecules binding LEFTY2 protein – biochemical, small-molecule microarray, 635 nm fluorescence scan, primary screen (AID 1110); settings: higher = more signal
[4] = target: Calmodulin-1 (Homo sapiens) (UniProt P0DP23); experiment: small molecules binding calmodulin-1 with EGTA – biochemical, small-molecule microarray, Cy5-labelled CALM1, profiling panel (AID 1111); settings: Cy5-CALM1 binding fluorescence, higher = more signal;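 note: labelled calmodulin applied in Tris saline Tween buffer holding calcium plus EGTA and DTT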
[5] = target: Calmodulin-1 (Homo sapiens) (UniProt P0DP23); experiment: small molecules binding Ca-loaded calmodulin-1 – biochemical, small-molecule microarray, Cy5-labelled CALM1, plus calcium, artefact control for SMM control-protein annotation, profiling panel (AID 1112); settings: Cy5-CALM1 binding fluorescence, higher = more signal;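 note: score merges spot fluorescence with signal to noise from triplicate slides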
[6] = probe aWnt5a binding to arrayed compounds – biochemical, biotinylated probe, 635/667 nm fluorescence, primary screen (AID 1113); settings: small-molecule microarray, higher = more signal;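 note: score merges 667 nm fluorescence intensity with signal-to-noise per printed feature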
[7] = probe aShh binding to arrayed compounds – biochemical, biotinylated probe, 635/667 nm fluorescence, primary screen (AID 1114); settings: small-molecule microarray, higher = more signal;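 note: probe is biotin-labelled aShh protein from a stem cell growth factor screen; measures binding of labelled protein to compounds printed on the slide; score merges feature fluorescence at 667 nm with signal-to-noise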
[8] = probe aNog binding to arrayed compounds – biochemical, biotinylated probe, 635/667 nm fluorescence, primary screen (AID 1115); settings: small-molecule microarray, higher = more signal;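 note: probe is biotinylated aNog protein used at 0.15 µg/mL for 1 h at 4 C; z-score combines 667 nm fluorescence of each spot with its signal to noise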
[9] = target: Torsin-1A-interacting protein 1 (Homo sapiens) (UniProt Q5JTV8); experiment: compound microarray binding of lysate hLAP1 – cell lysate, small-molecule microarray, COS7 lysate, 635/667 nm fluorescence, primary screen (AID 1116); settings: 635 nm fluorescence, higher = more signal
[10] = target: Alpha-bungarotoxin (Bungarus multicinctus) (UniProt P60615); experiment: compounds binding labelled alpha-BTX control protein – biochemical, small-molecule microarray, Alexa647 label, 635/667 nm fluorescence, artefact control for SMM control protein annotation, profiling panel (AID 1117); settings: alpha-BTX-A647 binding fluorescence, higher = more signal
[11] = target: Albumin (Bos taurus) (UniProt P02769); experiment: compounds binding labelled BSA control protein – biochemical, small-molecule microarray, Alexa647 label, 635/667 nm fluorescence, artefact control for SMM control protein annotation, profiling panel (AID 1118); settings: BSA-A647 binding, fluorescence 635 nm, higher = more signal;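 note: score merges 667 nm emission intensity and signal-to-noise per printed compound spot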
[12] = probe aXIP binding to arrayed compounds – biochemical, NeuroSMM set, 635/667 nm fluorescence, primary screen (AID 1119); settings: small-molecule microarray, higher = more signal, called active from +8 up or from −8 down;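 note: probe is the protein aXip251-270 applied at 1 µg/mL to compound-printed slides; binding of probe to printed compounds measured as 667 nm fluorescence plus signal to noise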
[13] = probe aNOTCH3 binding on compound microarray – biochemical, small-molecule microarray, 635/667 nm fluorescence, primary screen (AID 1120); settings: higher = more signal;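 note: probe is a biotin-tagged antibody raised against NOTCH3 rather than NOTCH3 protein; score merges spot fluorescence near 667 nm with spot signal to noise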
[14] = probe aNOTCH2 binding on compound microarray – biochemical, small-molecule microarray, 635/667 nm fluorescence, primary screen (AID 1121); settings: higher = more signal;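 note: score merges feature fluorescence read at 667 nm with its signal to noise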
[15] = target: Carbonic anhydrase 2 (Homo sapiens) (UniProt P00918); experiment: compounds binding carbonic anhydrase 2 – biochemical, small-molecule microarray, Alexa647-labelled CAII, profiling panel (AID 1122); settings: CAII-A647 binding fluorescence, higher = more signal
[16] = COS7 lysate on small-molecule microarray, probe aHis, 635 nm (AID 1123); settings: COS7 cell lysate, fluorescence, higher = more signal;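 note: z-score combines 667nm fluorescence intensity with signal-to-noise per printed compound spot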
[17] = probe aLAP1 signal on lysate-treated microarray – cell lysate, small-molecule microarray, COS7 lysate, primary screen (AID 1124); settings: probe aLAP1, fluorescence, higher = more signal;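 note: lysate comes from COS7 cells expressing LAP1 and is applied at 0.3 µg/mL; score merges spot fluorescence near 667 nm with signal-to-noise over triplicate slides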
[18] = test system: Sam68 (KHDRBS1); experiment: compounds binding KHDRBS1 protein – biochemical, small-molecule microarray, 635 nm fluorescence, primary screen (AID 1125); settings: higher = more signal;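 note: score merges 667 nm channel intensity with signal to noise over triplicate slides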
[19] = test system: Chordin-like protein 2 (CHRDL2); experiment: compounds binding chordin-like 2 – biochemical, small-molecule microarray, 635 nm fluorescence, primary screen (AID 1126); settings: fluorescence 635 nm, higher = more signal;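 note: printed compound slides probed with Chrdl2 protein at 4 µg/mL for 1 h at 4 C; score merges 667 nm emission intensity with signal to noise over three replicate slides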
[20] = target: Concanavalin-A (Canavalia ensiformis) (UniProt P02866); experiment: compounds binding concanavalin A lectin – biochemical, small-molecule microarray, Alexa647 label, 635 nm, artefact control for SMM control protein annotation, primary screen (AID 1127); settings: ConA-A647 binding fluorescence, higher = more signal;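 note: z combines 667 nm emission intensity with signal-to-noise across three replicate slides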
Chain of Concanavalin-A (Canavalia ensiformis) (P02866 whole entry, looked up): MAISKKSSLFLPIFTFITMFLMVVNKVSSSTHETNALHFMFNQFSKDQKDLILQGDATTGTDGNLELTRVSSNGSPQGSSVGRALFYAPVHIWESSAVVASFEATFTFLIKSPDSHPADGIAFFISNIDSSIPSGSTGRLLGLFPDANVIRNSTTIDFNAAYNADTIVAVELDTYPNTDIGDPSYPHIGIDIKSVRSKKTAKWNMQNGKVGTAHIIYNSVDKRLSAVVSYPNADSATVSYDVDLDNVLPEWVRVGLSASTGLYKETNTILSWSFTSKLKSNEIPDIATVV

Chain of Torsin-1A-interacting protein 1 (Homo sapiens) (Q5JTV8 whole entry, looked up): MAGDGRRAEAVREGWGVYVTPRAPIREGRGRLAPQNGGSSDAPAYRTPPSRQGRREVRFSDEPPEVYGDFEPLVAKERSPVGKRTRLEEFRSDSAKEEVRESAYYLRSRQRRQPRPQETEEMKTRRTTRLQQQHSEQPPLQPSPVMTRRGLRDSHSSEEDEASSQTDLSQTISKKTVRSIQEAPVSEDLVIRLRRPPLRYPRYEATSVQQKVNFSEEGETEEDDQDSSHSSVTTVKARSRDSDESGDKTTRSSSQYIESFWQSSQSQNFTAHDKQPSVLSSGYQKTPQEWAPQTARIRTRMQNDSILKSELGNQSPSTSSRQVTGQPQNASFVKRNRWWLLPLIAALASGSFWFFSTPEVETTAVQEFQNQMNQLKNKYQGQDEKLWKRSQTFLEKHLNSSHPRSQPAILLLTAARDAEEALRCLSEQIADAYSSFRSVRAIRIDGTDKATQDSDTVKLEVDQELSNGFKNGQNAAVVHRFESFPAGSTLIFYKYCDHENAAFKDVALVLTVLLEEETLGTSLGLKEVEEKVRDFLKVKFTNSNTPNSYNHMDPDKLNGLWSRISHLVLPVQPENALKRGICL
Chain of Albumin (Bos taurus) (P02769 whole entry, looked up): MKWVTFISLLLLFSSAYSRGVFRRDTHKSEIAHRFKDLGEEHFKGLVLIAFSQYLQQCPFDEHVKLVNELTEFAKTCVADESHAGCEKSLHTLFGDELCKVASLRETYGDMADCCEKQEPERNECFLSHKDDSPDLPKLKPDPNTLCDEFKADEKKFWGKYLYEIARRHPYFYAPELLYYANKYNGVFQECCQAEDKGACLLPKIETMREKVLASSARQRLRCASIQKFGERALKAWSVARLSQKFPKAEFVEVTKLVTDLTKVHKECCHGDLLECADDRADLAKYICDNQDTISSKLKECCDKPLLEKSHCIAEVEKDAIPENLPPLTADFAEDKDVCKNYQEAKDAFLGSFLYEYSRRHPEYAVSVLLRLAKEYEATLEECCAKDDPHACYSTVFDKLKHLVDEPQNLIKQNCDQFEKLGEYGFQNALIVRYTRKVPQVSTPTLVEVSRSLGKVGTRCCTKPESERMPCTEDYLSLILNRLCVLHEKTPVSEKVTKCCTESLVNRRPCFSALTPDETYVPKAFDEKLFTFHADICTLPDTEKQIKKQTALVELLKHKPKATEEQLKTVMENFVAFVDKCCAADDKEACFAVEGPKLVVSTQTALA
Chain of Left-right determination factor 2 (Homo sapiens) (O00292 whole entry, looked up): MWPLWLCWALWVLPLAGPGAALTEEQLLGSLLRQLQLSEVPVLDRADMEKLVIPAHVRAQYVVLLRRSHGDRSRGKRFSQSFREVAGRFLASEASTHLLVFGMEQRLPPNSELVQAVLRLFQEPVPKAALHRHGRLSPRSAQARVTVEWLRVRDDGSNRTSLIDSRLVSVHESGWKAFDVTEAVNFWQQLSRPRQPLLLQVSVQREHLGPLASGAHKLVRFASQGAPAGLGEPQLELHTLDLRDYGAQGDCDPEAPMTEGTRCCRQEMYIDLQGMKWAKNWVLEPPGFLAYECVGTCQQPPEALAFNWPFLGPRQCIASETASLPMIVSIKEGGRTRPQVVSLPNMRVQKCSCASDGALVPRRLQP
Chain of Alpha-bungarotoxin (Bungarus multicinctus) (P60615 whole entry, looked up): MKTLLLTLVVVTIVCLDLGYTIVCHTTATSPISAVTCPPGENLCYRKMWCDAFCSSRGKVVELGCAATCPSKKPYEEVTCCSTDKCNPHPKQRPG

| Structure (SMILES) | composite z-score [1] | z-score [2] | composite z-score [3] | composite z-score [4] | composite z-score [5] | composite z-score [6] | composite z-score [7] | composite z-score [8] | composite z-score [9] | composite z-score [10] | composite z-score [11] | composite Z-score [12] | composite z-score [13] | composite z-score [14] | composite z-score [15] | composite z-score [16] | composite z-score [17] | composite z-score [18] | composite z-score [19] | composite z-score [20] |
| --- | --- | --- | --- | --- | --- | --- | --- | --- | --- | --- | --- | --- | --- | --- | --- | --- | --- | --- | --- | --- |
| CC(C)c1ccc(NN2C(C(O)c3ccc(C#N)cc3)C=CC3C(=O)N(c4ccccc4)C(=O)C32)cc1 (stereo not given) | 1.44 | -0.882 | -0.109 | 2.28 | 1.01 | -0.0405 | 0.19 | 1.97 | 1.35 | 1.85 | 1.04 | 0.238 (inactive) | 0.33 | -0.0296 | 0.358 | 2.84 | 0.982 | 1.3 | 0.0494 | 0.926 |
| COC(=O)C1(CC(C)C)C=C2C(=C(c3ccccc3)C(=O)C2C)CN1 (stereo not given) | -0.518 | -1.33 | -0.844 | -0.0555 | 0.358 | 0.554 | 0.538 | 0.689 | 1.09 | -0.194 | 0.581 | 0.465 (inactive) | 1.31 | 0.54 | 0.502 | 2.15 | 0.407 | -0.213 | -0.521 | -0.991 |
| COC(=O)[C@@]1(Cc2ccc(F)cc2)[C@H]2c3cc(C(=O)N4CCCC4)n(CCc4c[nH]c5ccccc45)c3C[C@H]2CN1C(=O)c1ccccc1 | 1.42 | -1.52 | 0.304 | 1.45 | 1.31 | 0.0718 | 0.582 | 2.08 | 1.63 | 1.89 | 1.11 | -0.263 (inactive) | 0.558 | 0.184 | 0.795 | 3.17 | 1.76 | 1.3 | 0.291 | 0.984 |
| CCCC=C(CCC)[C@@H](NC(=O)c1cccs1)c1ccc(C(=O)OC)cc1 | 0.805 | -0.122 | 0.698 | 0.318 | -0.276 | 1.34 | 2.03 | 2.91 | 0.406 | 0.159 | -0.0481 | 0.0599 (inactive) | 1.29 | 0.728 | 0.0222 | 0.0362 | -0.0022 | -0.411 | 0.513 | 0.588 |
| COCCOC(=O)N1C(=O)[C@@]2(c3cc(C#CCCO)ccc31)[C@H](C(=O)Nc1nc3ccccc3s1)[C@H]1C(=O)O[C@H](c3ccccc3)[C@H](c3ccccc3)N1[C@@H]2c1ccc(O)cc1 | 1.16 | -1.65 | 1.09 | 0.999 | -0.237 | -0.0445 | 0.191 | 0.566 | 0.549 | 1.6 | -0.767 | 0.326 (inactive) | 0.177 | 0.0687 | 0.473 | 2.08 | 0.799 | 1.31 | 0.791 | 1.17 |
| [N-]=[N+]=Nc1ccccc1[C@H]1OC(c2ccc(OCCCO)cc2)=N[C@@]1(Cc1ccccc1)C(=O)NCCN1CCOCC1 | 0.632 | -1.85 | 0.331 | 2.07 | 0.469 | 0.248 | 0.171 | -0.61 | 0.998 | 1.8 | 0.887 | 1.16 (inactive) | 0.457 | 0.117 | 0.529 | 2.87 | 0.634 | 1.3 | 0.0045 | 1.16 |
| CCCCC(O)C1C=CC2C(=O)N(C)C(=O)C2N1N(c1ccccc1)c1ccccc1 (stereo not given) | 0.447 | -0.991 | 0.186 | 2.06 | 0.766 | -0.0161 | 0.393 | 1.53 | 1.41 | 1.8 | 0.878 | 0.418 (inactive) | 0.183 | 0.0203 | 0.797 | 2.73 | 0.923 | 1.32 | -0.711 | 1.1 |
| C=CCN1C(=O)[C@]2(CCC(=O)OC(C)(C)C)N=C(c3ccc(OCCCO)cc3)O[C@@H]2c2ccccc21 | 0.841 | -2.91 | 0.272 | 1.23 | -0.0414 | -0.0441 | 0.131 | -0.292 | 0.423 | 1.38 | -0.361 | -0.014 (inactive) | 0.185 | -0.118 | 0.256 | 1.38 | 0.023 | 0.587 | 0.281 | 1.14 |
| CCOC(=O)C1=C[C@@H](C(C)C)N(S(=O)(=O)c2ccc(C)cc2)[C@H]1c1ccc(C(F)(F)F)cc1 | 1.4 | -0.972 | 0.499 | 1.07 | -0.0824 | -0.0607 | 0.296 | 0.868 | 0.76 | 1.06 | 0.665 | 0.559 (inactive) | 0.256 | -0.0438 | 0.173 | 2.52 | 0.327 | 1.31 | 0.106 | 1.05 |
| N[C@@H](Cc1ccccc1)C(=O)NCc1cn(Cc2ccccc2)nn1 | -0.132 | 0.0943 | 0.167 | -0.761 | -0.232 | -0.119 | -0.0904 | -0.245 | 0.775 | 1.11 | -0.337 | 0.961 (inactive) | -0.0656 | -0.101 | 0.431 | -0.276 | -0.0884 | -0.341 | 0.849 | -0.0527 |
| CCOC(=O)C[C@H]1[C@H](OC(=O)c2ccc(C(=O)c3ccccc3)cc2)[C@@H](NC(=O)CC(C)C)c2cc(OCCCO)ccc2N1C(=O)c1ccccc1 | 1.3 | -1.12 | 0.53 | 0.735 | -0.165 | -0.0758 | -0.167 | -0.0927 | 0.537 | 0.741 | 0.415 | -0.24 (inactive) | 0.104 | -0.0357 | 0.351 | 1.01 | -0.0609 | 1.3 | 0.262 | 1.05 |
| CCCCC(=C=CC[C@H](O)c1ccc(OCCO)cc1)CCO | 0.656 | -1.1 | -0.917 | -0.333 | -0.404 | -0.124 | -0.154 | -0.0007 | 0.92 | -0.322 | 0.837 | 0.0311 (inactive) | -0.121 | -0.0795 | 0.694 | 1.55 | 0.251 | 0.195 | -1.13 | -0.727 |
| OCCCC1=CC(c2ccc(CN3CCCC3)cc2)N(Cc2cc3c(cc2Br)OCO3)CC1 (stereo not given) | -0.377 | -3.23 | 0.477 | -0.464 | -0.811 | -0.0735 | 0.0611 | 0.162 | 1.17 | 0.396 | -0.715 | -0.888 (inactive) | 0.0833 | -0.0467 | 0.0435 | -0.437 | 0.597 | -0.063 | 0.901 | 0.22 |
